40 compounds from PubChem BioAssay (NCI) can be followed below.

This is part of a sample that, as a whole, favours compounds with a hit. Of some 83,000 tested, about 20% had one in any assay.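 Cell lines were cultured in 96-well plates, exposed to a single compound concentration, and assessed for percent growth 48 hours later.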 Activity calls are given as the source filed them.

The test relates to A549/ATCC NSCLC. Nature of the test: NCI-60 one-dose screen, 48 h (100 = growth as untreated, 0 = no growth, -100 = all killed). The following applies: 10 µM unless noted. On the procedure:
Growth inhibition of the A549/ATCC human Non-Small Cell Lung tumor cell line is measured as a screen for anti-cancer activity. Cells are grown in 96 well plates and exposed to the test compound for 48 hours. Compounds are tested at a single concentration, which is 10^-5 M for most compounds. The reported endpoint is percent growth (GI% or GIPRCNT), where numbers from 0 - 100% represent growth inhibition, and numbers from -100% - 0 represent cell death. For example, a value of 40 represents 60% growth inhibition. A value of 0 means no net growth occurred over the course of the experiment. A value of -40 indicates 40% of cells at the beginning of the experiment died by the end of the experiment. A value of -100 means all cells are dead at the end of the experiment.
NCI-60 Human Tumor Cell Lines Screen was performed using the standard one-dose NCI protocol, which is described in more detail at https://dtp.cancer.gov/discovery_development/nci-60/default.htm.
Compounds with GIPRCNT values below 10 were considered active. Activity score was based on GIPRCNT using the following formula: […]
Score is 0 for GIPRCNT values of 100 or above, 50 for GIPRCNT values of 0, and 100 for GIPRCNT values of -100.
Turning to `CCCCCN1C=C/C(=C\C(=O)n2ccc3ccccc32)c2ccccc21`, the growth is 89.4% (inactive).
For `CN1CCN(CCNc2nccc(-c3c(-c4cccc(O)c4)nc4sccn34)n2)S1(=O)=O` the value was 88% (inactive); for `COc1ccc(C(=O)c2cc(C)c(OC)c(C)c2)c(OC)c1OC(=O)C(Cl)Cl`, 11% (inactive).
In the case of `Cc1cc2c(C(=O)NCC#N)cccc2n1-c1nc2c(c(NCc3ccccc3)n1)CCCC2`, the growth was -38.9% (active).
Then `COC(=O)C(CC=O)C(=O)C(=O)Nc1cccc(C(F)(F)F)c1` (stereo not given), with 78.1% (inactive); and `c1ccc2c(-c3c[nH]c4ccccc34)c3c(cc2c1)[nH]c1ccccc13`, with 62% (inactive).
Then `Fc1ccc2c(-c3cncn3CCc3ccccc3)c[nH]c2c1`, with 87% (inactive); and `COc1cc(/C=C\c2cc(OC)c(OC)c(OC)c2)cc(NC(=O)/C=C/c2cc(OC)c(OC)c(OC)c2)c1OC`, with 60.8% (inactive); and `C=C1C(=O)O[C@H]2[C@H]1CC/C(CNC(=O)/C=C/c1cccc(OC)c1)=C\CC[C@@]1(C)O[C@@H]21`, with 47.2% (inactive).
As for `CCC(=O)Oc1ccc(/C(=C(\C)c2ccccc2)c2ccc(OCCN3CCCCC3)cc2)cc1`, the growth is 71.1% (inactive).
Then `Oc1cccc(CCc2ccc(Oc3cc(CCc4cccc(O)c4)cc(O)c3O)cc2)c1`, with 83% (inactive); and `OC(c1cccc(C(F)(F)F)c1)c1cnccc1NC1CCCCC1` (stereo not given), with 75.8% (inactive).
For `CCCCCCNC(=O)Oc1ccc(/C(=C(\C)c2ccccc2)c2ccc(OCCN3CCCCC3)cc2)cc1` the value was 64.4% (inactive); for `COc1ccc2c(c1)oc1c(C)c3c(c(C)c12)C(=O)N(N)C3=O`, 24.1% (inactive); for `C#CCNC(=O)c1cccc2c1cc(C)n2-c1nc2c(c(NCc3ccccc3)n1)CCCC2`, -29.5% (active).
Take `O=S(=O)(NCCNc1nccc(-c2c(-c3cccc(O)c3)nc3occn23)n1)c1ccc(C(F)(F)F)cc1`: the growth was 94.8% (inactive).
For `O=c1ccc(-c2nc(N3CCOCC3)c3ccccc3n2)c[nH]1` the value was 97% (inactive); for `CCOC(=O)c1cc(C#N)n2ccc3ccccc3c12`, 98.8% (inactive).
Then `O=C(c1nc2ccccc2[nH]1)C1C(c2ccc(Br)cc2)C2CC3CCCC[C@H]3N2[C@@]12C(=O)Nc1cc(Cl)ccc12` (stereo not given in full), with 33% (inactive); and `CCCCC[n+]1ccc(SCC(=O)N(C)c2ccc(Oc3ccccc3)cc2)c2ccccc21`, with 96.2% (inactive).
For `Cc1ccc(-n2cc(-c3ccccc3)c3c2N=NN2CCN=C32)cc1` the value was 105% (inactive); for `COc1cc(/C(C)=C(\c2ccc(Cl)cc2)c2ccc(OCCN(C)C)cc2)ccc1F`, 63.4% (inactive); for `COCCCN1CC(O)=C(c2nc(-c3ccc(C)cc3)cs2)C1=N`, 85.4% (inactive).
On to `O=C(NCCc1ccccc1)Nc1ccc2cc3ccc(NC(=O)NCCc4ccccc4)cc3nc2c1`, for which the growth is 73.8% (inactive).
For `CC(c1ccccc1)C(C(=O)c1ccccc1)c1ccccc1` (stereo not given) the value was 80% (inactive); for `O=[N+]([O-])c1cc(Br)c2cccc3c2c1CC3`, 98.5% (inactive); for `CCOC(=O)c1cc(C(=O)c2ccc(OC)cc2)n2ccc(/C=C/c3cc[n+](CC(=O)c4ccc(OC)cc4)cc3)cc12`, 52.2% (inactive).
Then `O=C1c2c(c3c4cccc(F)c4[nH]c3c3ccc4ccccc4c23)C(=O)N1O`, with 65.7% (inactive).
Then `C=C(C)[C@@H]1CC[C@]2(C(=O)N3CCN(C)CC3)CC[C@]3(C)[C@H](CC[C@@H]4[C@@]5(C)CC[C@H](O)C(C)(C)[C@@H]5CC[C@]43C)[C@@H]12`, with -82.4% (active); and `COc1cc(/C=C2\COc3ccc(-c4ccccc4)cc3C2=O)cc(OC)c1`, with 72% (inactive); and `O=C(CCN1CCCC1)Nc1ccc2c(NCCCCc3ccccc3)c3ccccc3nc2c1`, with -45.5% (active).
As for `O=C(Cn1c[n+](CC(=O)c2ccc([N+](=O)[O-])cc2)c2ccccc21)Nc1cccc2cccnc12`, the growth is 14.3% (inactive).
For `Fc1ccc(-c2cn3c(nc4ccccc43)c(-c3ccccc3)n2)cc1` the value was 91.4% (inactive); for `CNC(=O)c1cncc(Cn2nc(C)c(NC(=O)c3ccc(COc4ccc(C(F)(F)F)cc4C)cc3)c2C)c1`, 55% (inactive); for `Cc1cccc(NC(=O)Nc2ccc(-c3ccc4c(c3)NC(=O)/C4=C\c3ccc[nH]3)cc2)c1`, 83.6% (inactive).
Then `CCOC(=O)C1=C(C)NC(SCc2cc(=O)oc3ccc(F)cc23)=N[C@@H]1c1cccc2ccccc12`, with 98.9% (inactive); and `COc1cc2c3c(c4c5ccccc5[nH]c4c2c(OC)c1OC)C(=O)N(CCN1CCOCC1)C3=O`, with 45.1% (inactive).
Then `O=C1c2ccccc2CCC12OC2c1cn(-c2ccccc2)nc1-c1ccc(Cl)cc1` (stereo not given), with 92.7% (inactive).
Turning to `COc1cc(/C=C\C(=O)O)ccc1OCc1ccccc1`, the growth was 82.3% (inactive).
Regarding `O=C(Nc1ccc(Cl)cc1)c1cc(NCc2cc(O)ccc2O)ccc1O`, the growth was 80.7% (inactive).
